Screening results (PubChem)
PI4K2A block – qHTS for small molecular inhibitors of PI4K2A. purified PI4K2A, ADP-Glo luminescence, 1 h; hits give low values. activity change, negative = inhibition, % at 76.9 µM. 420,000 compounds, 0.13% hits. AID 1346378, 2018; in the data active means activity change below about -50%; inconclusive means mostly about -30% to -49%
Target sequence (Q9BTU6 whole entry, looked up): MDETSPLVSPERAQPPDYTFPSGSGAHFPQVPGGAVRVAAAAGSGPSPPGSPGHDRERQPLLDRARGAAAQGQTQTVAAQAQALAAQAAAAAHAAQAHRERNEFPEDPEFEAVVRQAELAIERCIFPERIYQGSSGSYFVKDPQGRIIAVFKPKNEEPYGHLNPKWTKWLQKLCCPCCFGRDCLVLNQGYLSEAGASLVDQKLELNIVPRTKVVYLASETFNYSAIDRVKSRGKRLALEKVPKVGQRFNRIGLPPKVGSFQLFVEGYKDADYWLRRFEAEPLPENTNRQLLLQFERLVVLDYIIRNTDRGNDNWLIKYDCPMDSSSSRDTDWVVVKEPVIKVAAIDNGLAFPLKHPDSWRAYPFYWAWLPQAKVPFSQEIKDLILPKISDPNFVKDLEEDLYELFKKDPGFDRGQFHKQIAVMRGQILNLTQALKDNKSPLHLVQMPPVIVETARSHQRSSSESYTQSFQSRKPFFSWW
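Compounds are screened against recombinant PI4K2A using PI as substrate and ATP, the latter dispensed at 300 microM. Reactions run one hour at ambient temperature before ADP-Glo detection; full inhibition defined by wells lacking enzyme.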
D3 antag – qHTS of D3 Dopamine Receptor Antagonist: qHTS; D(3) dopamine receptor (Homo sapiens), P35462; D3R cells, DiscoveRx beta-arrestin luminescence, antagonist mode; hits give low values; max response, negative = inhibition, %; 360,000 compounds, 2.5% hits; in the data active means max response below about -50%; inconclusive means no clear call, values can overlap the other calls
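Cells expressing the human receptor were seeded at 1500 cells/well, incubated overnight at 37 degrees C in 5% CO2, then exposed to library compounds with dopamine controls for 90 minutes at 37 degrees C before luminescent detection.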
D3 ag – qHTS of D3 Dopamine Receptor Agonist: qHTS. D3R DiscoveRx beta-arrestin cells, luminescence, 90 min. max activation, %. 410,000 compounds, 0.58% hits. AID 652048, 2013; in the data active means max activation above about 30%
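Cells at 1500/well, incubated overnight, then treated with pinned compounds (dopamine as control) for 90 min at 37 degrees C. DiscoveRx reagent added for 30 - 60 minutes at room temperature; luminescence read.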
Akt phos inh – HTS Assay for Inhibitors of Akt Phophorylation: Primary Screen | Neuro2A IGF-stimulated pAkt S473 HTRF, 20 min; hits give low values | activity change, % for hits at 50 µM | 360,000 compounds, 0.32% hits; in the data active means activity change below about -80%; inconclusive means mostly about -51% to -80%
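Single-point screen (50 µM final compound) in Neuro2A cells stimulated 20 min with 6 nM IGF at 37 deg C. After lysis, Ser473-phosphorylated Akt read by HTRF (ex 330 nm, em 615/665 nm) as the 665/615 ratio.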
LDHA inh – qHTS assay for inhibitors of human lactate dehydrogenase. activity change, % (values are at about 110 or 230 µM). L-lactate dehydrogenase A chain (Homo sapiens), P00338. 480,000 compounds, 0.15% hits. purified LDHA, NADH/diaphorase-resazurin fluorescence; hits give low values; in the data active means activity change below about -30%; inconclusive means mostly about -25% to -30%
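Remaining NADH was detected by diaphorase (0.133 mg/mL) converting 37 µM resazurin to fluorescent resorufin, read at 0 and 20 minutes. The preceding 5-minute room-temperature reaction used 2 nM LDHA, 0.2 mM sodium pyruvate and 0.06 mM NADH at pH 7.4.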
RGS4 inh – Inhibitors of Regulator of G Protein Signaling (RGS) 4: qHTS; Transcreener GDP fluorescence polarization, RGS4-accelerated GTP hydrolysis; AID 504845, 2011; Potency, µM (top dose mostly 114 µM), hits mostly inhibitors; 390,000 compounds, 0.039% hits; active means well fitted inhibition curve with a large enough effect; inconclusive means small, poorly fitted or top-dose-only effect; inactive means no such curve, though single readings can be large or run the other way; further: nearly all actives have a fitted effect of over 75% in size
Target sequence (P49798 whole entry, looked up): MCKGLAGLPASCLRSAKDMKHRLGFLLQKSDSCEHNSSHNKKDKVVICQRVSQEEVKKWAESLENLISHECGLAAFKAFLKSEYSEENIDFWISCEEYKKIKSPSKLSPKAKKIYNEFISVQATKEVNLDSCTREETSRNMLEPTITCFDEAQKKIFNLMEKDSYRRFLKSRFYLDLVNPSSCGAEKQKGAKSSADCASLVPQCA
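MLSMR compounds (23 nl, pin-transferred) preincubated 10 min at room temperature with a 500nM (2x) first reagent, then RGS4 at 900nM (2x) plus Transcreener GDP mix added; fluorescence polarization (620/688 nm) read before and after 90 min at 30 °C.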
A number is an active result; - = inactive; ? = inconclusive; . = no result given; [ ] = another dose, or the depositor's remark. Most compounds without a hit are left out; they make up all but 2.8% or so of the library.

SMILES	PI4K2A block	D3 antag	D3 ag	Akt phos inh	LDHA inh	RGS4 inh
Cc1cc(OC(=O)c2ccccc2Cl)cc(OC(=O)c2ccccc2Cl)c1	.	.	.	.	-	.
COc1ccc(C2=C(O)C(=O)N(Cc3ccc(C)cc3)C2c2ccc(F)cc2)cc1 (centres undefined)	.	.	.	.	-	.
COc1cc(OC)c2[nH]c(C(=O)OC(C)C(=O)c3ccccc3)cc2c1 (centres undefined)	.	.	.	.	-	.
Oc1ccc(-n2nnnc2SCc2ncc(-c3ccc(Cl)cc3)o2)cc1	.	.	.	.	-	.
COc1cc(CNCc2ccccc2)c(Br)cc1OC1CCCC1	-	-62.2	-	-	-	-
COc1ccc(-c2cc3ccc(OCC(=O)NCCN(C)C)cc3oc2=O)cc1OC	.	.	.	.	-	.
CC(=O)c1c(C)cc(C)c(CSc2nc(C)cc(=O)[nH]2)c1C	-	-	69.0	-	-	-
COc1cccc(Nc2nc3cc(C)ccc3nc2NS(=O)(=O)c2ccc(Cl)cc2)c1	-	.	43	.	-	-
O=C1CN(CCC2=CCCCC2)[C@H]2CS(=O)(=O)C[C@H]2N1c1ccccc1	.	.	.	.	-	.
CN1CCCN(c2cc(-c3ccc4ccccc4c3)nc3ccnn23)CC1	-	-66.8	-	-	-	.
CC1CCN(CCOCCOc2ccccc2Br)CC1	-	-61	-	-	-	-
O=c1[nH]c(=S)[nH]c(-c2ccccc2)c1Cc1c(O)ccc2ccccc12	-	.	.	.	.	2.1µM
C=CCOC(=O)CCCC(=O)NC1CCCCC1	-	-	-	-127.7%	-	-
O=C(c1cc2ccccc2o1)N1CCN(S(=O)(=O)c2ccccc2)CC1	-	-	-	-	-	-
CCC(C)NCCCOc1cc(Cl)ccc1Cl (centres undefined)	-	-77	-	-	-	-
COc1cccc(CC2(CO)CCCN(C/C=C/c3ccccc3OC)C2)c1 (centres undefined)	-	-82	-	-	-	-
Cc1ccccc1-c1cc(C(=O)Nc2nncs2)c2ccccc2n1	.	.	.	.	-	.
Cc1ccc(C(OCCN(C)C)c2cccc(C(F)(F)F)c2)cc1 (centres undefined)	-	-76	-	-	-	-
CCCOc1ccc(C(=O)NC2CCCCNC2=O)cc1OCCC (centres undefined)	.	.	.	.	-	.
COc1ccccc1C(=O)Nc1ccnn1C1CCN(Cc2cn(C)c3ccccc23)CC1	-	-	-	-	-	-
CC(=O)c1cccc(NC(=O)C2=CC(c3ccc4c(c3)OCO4)=NS(=O)(=O)N2C)c1	-	-62	-	-	-	-
Cc1cc(F)ccc1-c1cc(C(=O)Nc2ccccc2)[nH]n1	-	-84.5	-	-	-	.
O=C(C[n+]1ccc2ccccc2c1)c1ccccc1	-	-	-	-	-	-
Cc1cc(Cl)c2oc(C(=O)N(C)Cc3cc(C)[nH]n3)c(C)c2c1	-	-	-	-	-	-
COc1ccc2[nH]c(-c3ccccc3)c(CCNC(C)=O)c2c1	.	.	.	.	.	-
SMILES	PI4K2A block	D3 antag	D3 ag	Akt phos inh	LDHA inh	RGS4 inh
c1ccc2c(OCCCCN3CCOCC3)cccc2c1	-	-60	-	-	-	-
COc1ccc2ccc(OCc3cccc(C#N)c3)cc2c1	.	.	.	.	-	.
COCc1c(C(=O)N2CCN(Cc3nc4ccccc4s3)CC2)oc2ccccc12	-	-	-	-	-33	?
CCn1c(SCc2ncc(-c3ccccc3)o2)nnc1-c1ccccc1	.	.	.	.	-	.
CC(C)(C)OC(=O)C[C@H]1C/C=C\C[C@@H](CC(=O)N(CCO)Cc2ccccc2)C(=O)N2CCC[C@@H]2COC1=O	-	-	-	-	-	-
COc1ccc(OCC(=O)NCC(c2ccc(C)cc2)N2CCCC2)cc1 (centres undefined)	.	.	.	.	-	.
COc1ccc(C(O)P(=O)(O)CCc2ccccc2)cc1 (centres undefined)	-	-	-	-109%	-	-
CC1CC(C)(C)Nc2ccc(OC(=O)c3ccco3)cc21 (centres undefined)	-	-	-	.	-	-
O=C(/C=C/c1ccc(Cl)cc1)c1ccc(O)cc1	.	.	.	.	-	.
COc1ccc(CCCN)cc1	.	.	.	.	-	.
CNCCCCOc1ccccc1-c1ccccc1	-	-75.9	-	-	-	-
Cn1c(SCC(=O)NCC2CCCO2)nc2c([nH]c3ccccc32)c1=O (centres undefined)	-	-	-	-	-	-
COc1cc(N=Nc2ccc(Br)cc2)cc(C=O)c1O	-	-74.9	-	-	-	.
O=C(CN1CCN(Cc2ccsc2)CC1)Nc1ccccc1C(=O)NC1CCCC1	.	.	.	.	-	.
Cc1ccc(NC(=O)/C=N/OCC(=O)Nc2c(C(C)C)cccc2C(C)C)cc1	.	.	.	.	-	.
CC(C)NC(=O)NS(=O)(=O)c1cnccc1NC1CC2CCC1C2 (centres undefined)	-	-	-	-107%	-	-
Cc1ccc(Cl)c(OCCCCN(C)Cc2ccccc2)c1	-	-90	-	-	-	-
CCN1CCSc2ccc(C(=O)NCc3ccc(OC(C)C)cc3)cc21	-	-77	-	-	-	-
Nc1nn(Cc2ccc(Cl)cc2Cl)cc1Br	.	.	.	.	-	.
COc1ccc(NS(=O)(=O)c2ccc(C)c(C(=O)O)c2)cc1	-	-	-	-	-	-
Cc1ccccc1N1CCN(CCc2nnc3n2CCCC3)CC1	-	.	35.1	.	.	.
OC(CN1CCN(c2cccc(Cl)c2)CC1)C(c1ccccc1)c1ccccc1 (centres undefined)	-	-72	-	-	-	-
Cc1nc2cc(-c3cccc(F)c3)nn2c(C)c1CCC(=O)NC1CCN(Cc2ccccc2)CC1	.	.	.	.	-	.
CCOC(=O)c1c(C)cc(O)cc1O	-	-	38	-	-	-
COCCCNCCCCOc1c(Cl)cc(C)cc1Br	-	-77	-	-	-	-
